PubChem BioAssay
A number with no mark means an inactive call. For part of these data: Measured potencies and affinities stand elsewhere. Calls of active or inactive are those of the source. Unless noted, how the calls were made is not given here.

Columns and labels:
[1] = antimalarial activity against Dd2 strain (AID 2302;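 active means growth inhibition above 50% at the single 2 µM test dose, taken to imply half-maximal potency below 2 µM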;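 further: 0% = DMSO untreated growth and 100% = chloroquine plus artemisinin killed control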); settings: P. falciparum Dd2 in RBCs, LDH growth readout, 72 h; at 2 µM; stronger effect = higher value
[2] = human hepatoma cell viability loss – ATP luminescence, cytotoxicity control for P. falciparum antimalarial project, primary screen (AID 2303;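 active means inhibition above 50%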;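 further: 0% = DMSO wells and 100% = digitonin-killed cells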); settings: HepG2 viability, 24-48 h, at 10 µM, stronger effect = higher value
[3] = biological target: L-lactate dehydrogenase (Plasmodium falciparum (isolate CDC / Honduras)) (UniProt Q27743); assay: PfLDH activity inhibition – cell lysate, 3D7 strain, counter-screen for P. falciparum growth inhibition project (AID 2304);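 further: 0% = vehicle and 100% = reference inhibitor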; settings: P. falciparum 3D7 crude extract, LDH APAD/NBT absorbance; at 2 µM; stronger effect = higher value
[4] = inhibition of 3D7 malaria parasite growth – strain 3D7 (AID 2306);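 further: 0% = DMSO wells and 100% = chloroquine plus artemisinin control wells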; settings: P. falciparum 3D7 erythrocytic growth, LDH absorbance, 72 h; at 2 µM; stronger effect = higher value
[5] = biological target: Calcium-dependent protein kinase 1 (Plasmodium falciparum (isolate 3D7)) (UniProt P62344); assay: PfCDPK1 kinase inhibitors, biochemical, TCAMS library (AID 1159585; cut-off not given, nearly all actives have IC50 up to about 0.98 µM;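 further: inhibitors leave more ATP so luminescence rises with inhibition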); settings: recombinant PfCDPK1, Kinase-Glo ATP depletion luminescence
[6] = biological target: Plasmodium falciparum protein kinase 6 (PK6, PF3D7_1337100) (UniProt Q8IDW1); assay: PfPK6 kinase inhibitors, biochemical, TCAMS library (AID 1159586); settings: recombinant PfPK6, Kinase-Glo ATP depletion luminescence
[7] = biological target: Protein kinase 7 (PK7), Plasmodium falciparum 3D7 (PF3D7_0213400) (UniProt Q7YTF7); assay: inhibition of Plasmodium PK7 catalytic activity – biochemical, TCAMS antimalarial set, Kinase-Glo luminescence (AID 1159587); settings: recombinant PfPK7, Kinase-Glo ATP depletion luminescence
[8] = biological target: Calcium-dependent protein kinase 4 (Plasmodium falciparum (isolate 3D7)) (UniProt Q8IBS5); assay: PfCDPK4 kinase inhibitors, biochemical, TCAMS library (AID 1159588; cut-off not given, nearly all actives have IC50 up to about 0.91 µM); settings: recombinant PfCDPK4, Kinase-Glo ATP depletion luminescence
Sequence of Calcium-dependent protein kinase 4 (Plasmodium falciparum (isolate 3D7)) (Q8IBS5 whole entry, looked up): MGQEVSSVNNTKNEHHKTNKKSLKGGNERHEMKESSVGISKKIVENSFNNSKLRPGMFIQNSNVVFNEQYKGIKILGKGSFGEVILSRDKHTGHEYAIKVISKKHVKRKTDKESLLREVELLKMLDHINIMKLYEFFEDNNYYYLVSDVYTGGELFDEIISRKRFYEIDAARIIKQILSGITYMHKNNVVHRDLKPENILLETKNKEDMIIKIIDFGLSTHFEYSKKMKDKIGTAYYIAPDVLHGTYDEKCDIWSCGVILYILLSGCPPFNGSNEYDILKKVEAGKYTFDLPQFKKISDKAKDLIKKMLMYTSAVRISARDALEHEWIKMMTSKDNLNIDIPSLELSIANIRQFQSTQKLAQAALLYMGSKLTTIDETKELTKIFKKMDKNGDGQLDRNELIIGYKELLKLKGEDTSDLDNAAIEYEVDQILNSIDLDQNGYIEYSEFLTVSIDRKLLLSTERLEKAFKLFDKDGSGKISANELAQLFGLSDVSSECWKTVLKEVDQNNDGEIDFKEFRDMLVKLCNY

Sequence of Protein kinase 7 (PK7), Plasmodium falciparum 3D7 (PF3D7_0213400) (Q7YTF7 1-343): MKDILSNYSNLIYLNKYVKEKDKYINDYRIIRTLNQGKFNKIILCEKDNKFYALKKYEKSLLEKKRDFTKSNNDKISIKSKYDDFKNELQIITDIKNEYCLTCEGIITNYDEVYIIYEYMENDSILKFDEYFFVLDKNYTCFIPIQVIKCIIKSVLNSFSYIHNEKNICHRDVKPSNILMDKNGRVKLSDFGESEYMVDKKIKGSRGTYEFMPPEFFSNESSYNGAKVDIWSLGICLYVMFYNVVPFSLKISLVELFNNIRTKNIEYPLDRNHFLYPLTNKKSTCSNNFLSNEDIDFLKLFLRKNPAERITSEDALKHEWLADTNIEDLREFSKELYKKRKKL
Sequence of L-lactate dehydrogenase (Plasmodium falciparum (isolate CDC / Honduras)) (Q27743 whole entry, looked up): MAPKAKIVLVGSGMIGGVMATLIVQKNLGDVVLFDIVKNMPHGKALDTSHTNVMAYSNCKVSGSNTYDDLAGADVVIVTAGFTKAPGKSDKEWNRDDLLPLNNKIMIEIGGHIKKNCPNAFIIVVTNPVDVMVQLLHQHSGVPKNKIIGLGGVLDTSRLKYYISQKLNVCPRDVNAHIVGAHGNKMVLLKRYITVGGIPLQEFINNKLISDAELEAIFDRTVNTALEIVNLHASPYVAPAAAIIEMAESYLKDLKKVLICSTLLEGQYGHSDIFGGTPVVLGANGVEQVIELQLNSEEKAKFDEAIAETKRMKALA
Sequence of Plasmodium falciparum protein kinase 6 (PK6, PF3D7_1337100) (Q8IDW1 1-305): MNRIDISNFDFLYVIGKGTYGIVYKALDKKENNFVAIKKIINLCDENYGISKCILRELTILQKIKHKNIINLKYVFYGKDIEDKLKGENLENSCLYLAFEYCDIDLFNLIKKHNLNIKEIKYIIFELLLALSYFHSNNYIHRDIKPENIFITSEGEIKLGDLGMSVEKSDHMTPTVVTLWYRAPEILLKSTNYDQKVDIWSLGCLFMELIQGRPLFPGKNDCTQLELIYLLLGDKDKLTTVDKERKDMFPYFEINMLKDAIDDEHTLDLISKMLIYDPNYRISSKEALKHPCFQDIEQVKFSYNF
Sequence of Calcium-dependent protein kinase 1 (Plasmodium falciparum (isolate 3D7)) (P62344 whole entry, looked up): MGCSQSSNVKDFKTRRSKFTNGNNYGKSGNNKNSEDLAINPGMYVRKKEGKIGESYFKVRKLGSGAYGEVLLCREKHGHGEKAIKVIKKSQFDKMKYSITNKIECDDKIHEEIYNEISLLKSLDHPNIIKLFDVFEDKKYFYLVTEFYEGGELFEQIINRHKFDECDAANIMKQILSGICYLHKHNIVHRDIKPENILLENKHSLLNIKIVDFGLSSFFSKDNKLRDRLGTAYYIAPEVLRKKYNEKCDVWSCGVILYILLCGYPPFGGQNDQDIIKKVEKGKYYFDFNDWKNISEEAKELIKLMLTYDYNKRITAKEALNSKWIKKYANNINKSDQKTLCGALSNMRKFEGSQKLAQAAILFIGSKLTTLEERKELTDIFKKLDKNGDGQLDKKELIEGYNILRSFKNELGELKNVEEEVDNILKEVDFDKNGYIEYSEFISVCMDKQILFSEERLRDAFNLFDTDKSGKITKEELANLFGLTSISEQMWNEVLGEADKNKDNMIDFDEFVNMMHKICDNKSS

SMILES	growth inhibition [1]	inhibition [2]	inhibition [3]	growth inhibition [4]	outcome [5]	outcome [6]	outcome [7]	outcome [8]
Cc1cc(N[C@@H](Cc2ccccc2)C(=O)NCc2cccs2)nc(NCCc2ccc(F)cc2)n1	83% (active)	3%	3%	100% (active)	inactive	inactive	inactive	inactive
COc1ccc(S(=O)(=O)NC2CCN(CCCOc3ccnc4cc(Cl)ccc34)C2)cc1OC (configuration not stated)	56% (active)	8%	1%	91% (active)	inactive	inactive	inactive	inactive
CCn1c(CN2CCC(C)CC2)nc2cc(NC(=O)c3cccs3)ccc21	95% (active)	40%	1%	91% (active)	inactive	inactive	inactive	inactive
Nc1nc(N)c2c(ccc3c2ccn3C2C=CCCC2)n1 (configuration not stated)	65% (active)	68% (active)	-2%	94% (active)	inactive	inactive	inactive	inactive
CCOc1ccc(C(Cc2ccccc2)NC(=O)c2cccnc2)cc1OCC (configuration not stated)	98% (active)	-21%	5%	100% (active)	inactive	inactive	inactive	inactive
Cn1cncc1C(=O)Nc1cccc(-c2csc(-c3nc4ccccc4[nH]3)c2)c1	64% (active)	15%	-3%	102% (active)	inactive	inactive	inactive	inactive
COc1ccc(-c2cc(C(=O)Nc3ccc(CCCN(C)Cc4ccc(OC)c(OC)c4)cc3)c3ccccc3n2)cc1	47%	40%	-3%	92% (active)	inactive	inactive	inactive	inactive
CC(Cl)=CCc1c(C)[nH]c2c(ccc3ccccc32)c1=O	96% (active)	24%	8%	96% (active)	inactive	inactive	inactive	inactive
Cc1ccc2[nH]c3c(NCCCN4CCOCC4)ncnc3c2c1	9%	-1%	-3%	101% (active)	inactive	inactive	inactive	inactive
COc1ccccc1C1CCN(C2CCC(NC(=O)/C=C/c3cc(F)c(F)cc3F)CC2)CC1 (configuration not stated)	0%	39%	-5%	85% (active)	inactive	inactive	inactive	inactive
Cc1ccc(C(=O)Nc2ccc(C)c(OC3CCN(CCC(C)C)C3)c2)cc1 (configuration not stated)	53% (active)	6%	-13%	99% (active)	inactive	inactive	inactive	inactive
C[C@H](O)[C@@](C)(CO)NCc1ccc2c3c(cccc13)-c1ccccc1-2	85% (active)	81% (active)	-2%	95% (active)	inactive	inactive	inactive	inactive
CC(C)N(Cc1ccccc1)C(=O)CN1C(=O)COc2ccc(S(=O)(=O)N3CCCCCC3)cc21	99% (active)	-11%	-3%	99% (active)	inactive	inactive	inactive	inactive
Cc1cc(NN=Cc2ccccc2F)c2ccccc2n1	81% (active)	14%	1%	101% (active)	inactive	inactive	inactive	inactive
O=C(NCCCCN1CCC(c2ccc3c(c2OCCN2CCCC2=O)CCCC3)CC1)c1ccc(-c2ccc(C(F)(F)F)cc2)cc1	1%	56% (active)	1%	88% (active)	inactive	inactive	inactive	inactive
Clc1ccc(CNC2CCN(CC3CCCCC3)CC2)cc1	15%	12%	5%	92% (active)	inactive	inactive	inactive	inactive
Cc1cc(NC(=O)c2ccco2)ccc1OC1CCN(Cc2ccc(F)cc2)C1 (configuration not stated)	92% (active)	5%	5%	96% (active)	inactive	inactive	inactive	inactive
C[C@]12CC3CC(Nc4nc(N5CCOCC5)nc5ccccc45)(C1)C[C@@](C)(C3)C2	14%	31%	-5%	95% (active)	inactive	inactive	inactive	inactive
O=C(NC(CCCN1CCC2(CC1)OCc1ccccc12)c1ccc(Cl)c(Cl)c1)c1cc(C(F)(F)F)cc(C(F)(F)F)c1 (configuration not stated)	99% (active)	55% (active)	5%	100% (active)	inactive	inactive	inactive	inactive
O=C(Nc1ccc(C(=O)OCC(c2ccccc2)c2ccccc2)cc1)N[C@@H](Cc1ccc(O)cc1)C(=O)NC1CCN(Cc2ccc(O)cc2)C1 (some centres not stated)	-4%	-9%	1%	96% (active)	inactive	inactive	inactive	inactive

SMILES	growth inhibition [1]	inhibition [2]	inhibition [3]	growth inhibition [4]	outcome [5]	outcome [6]	outcome [7]	outcome [8]
CCOC(=O)c1ccc(NC(=O)c2ccccc2C(=O)O)cc1	0%	2%	-3%	92% (active)	inactive	inactive	inactive	inactive
c1ccc2[nH]c(-c3ccc(-c4ccc(CNC5CC5)cc4)s3)nc2c1	19%	25%	-7%	91% (active)	inactive	inactive	inactive	inactive
CC(C)COc1ccc(Cl)cc1Cc1ccc(-c2nc3c(cnc4ccccc43)[nH]2)o1	26%	21%	1%	87% (active)	inactive	inactive	inactive	inactive
Cc1nnc2c(NC(=O)NC3CCCC3)cc3cc(-c4ccc(CN(C)C)cc4)ccc3n12	37%	100% (active)	-2%	100% (active)	inactive	inactive	inactive	inactive
Cc1cccc(CN2CCC(Oc3ccc(NC(=O)c4cccs4)cc3Cl)CC2)n1	88% (active)	27%	7%	86% (active)	inactive	inactive	inactive	inactive
COc1ccc(Cn2ncc3c4c(N)nc(N)nc4ccc32)cc1OC	95% (active)	68% (active)	3%	94% (active)	inactive	inactive	inactive	inactive
CCOc1ccc(C(C)NC(=O)Nc2ccccc2)cc1OCC (configuration not stated)	95% (active)	14%	1%	96% (active)	inactive	inactive	inactive	inactive
Brc1cc(Br)c2c(c1)C(NCCCNC1CCNc3c(Br)cc(Br)cc31)CCN2 (configuration not stated)	25%	18%	-1%	98% (active)	inactive	inactive	inactive	inactive
C#CCN(Cc1ccc2nc(N)[nH]c(=O)c2c1)c1ccc(C(=O)N[C@@H](CCC(=O)O)C(=O)O)cc1	96% (active)	45%	3%	95% (active)	inactive	inactive	inactive	inactive
COc1cc(Cc2cnc(N)nc2N)cc(OCc2cccc(C(=O)O)c2)c1OC	-3%	8%	4%	92% (active)	inactive	inactive	inactive	inactive
CCOC(=O)Nc1cc(-c2csc(N=C(N)N)n2)cc([N+](=O)[O-])c1	88% (active)	12%	-8%	101% (active)	inactive	inactive	inactive	inactive
CC(C)=C(C(=O)OCc1ccccc1)N1C(=O)[C@@H](NC(c2ccccc2)(c2ccccc2)c2ccccc2)[C@H]1[S@@](=O)CC(=O)OC(C)(C)C	78% (active)	-2%	-4%	92% (active)	inactive	inactive	inactive	inactive
CCN1CCC(N(Cc2ccc(-c3ccc(Cl)cc3)cc2)C(=O)Cn2c(CCc3cccc(F)c3F)cc(=O)c3ccccc32)CC1	95% (active)	100% (active)	-7%	99% (active)	inactive	inactive	inactive	inactive
COc1ccc(CN2CCCC(OC(c3ccc(F)cc3)c3ccc(F)cc3)C2)c(O)c1 (configuration not stated)	99% (active)	16%	0%	100% (active)	inactive	inactive	inactive	inactive
COc1ccc2ncc(F)c(CCN3C[C@H](CNCc4cc(C#N)c5c(c4)OCCO5)[C@H](O)C3)c2n1	64% (active)	7%	-5%	100% (active)	inactive	inactive	inactive	inactive
Cn1cncc1CNCc1ccc(-c2cccc(-c3nc4ccccc4[nH]3)c2)cc1	92% (active)	19%	-1%	101% (active)	inactive	inactive	inactive	inactive
COc1ccc(C(=O)Nc2nonc2-c2ccc(OC)c(OC)c2)cc1Cl	97% (active)	6%	0%	97% (active)	inactive	inactive	inactive	inactive
COc1ccc(-c2nc(NC(=O)CS(=O)(=O)c3ccccc3)sc2C)cc1	82% (active)	7%	-9%	99% (active)	inactive	inactive	inactive	inactive
COc1ccc2nccc([C@@H](O)CN3CCC(NCC(=O)Nc4cc(F)cc(F)c4)CC3)c2n1	28%	18%	-8%	89% (active)	inactive	inactive	inactive	inactive
